The text below walks through data of PubChem BioAssay AID652042 (Broad Institute, 2013).

Molecules are shown by their SMILES. About 350 (32%) of roughly 1,100 compounds were called active. A selection follows. Entries that show only a call come without a potency. Potency and affinity values are given separately. A number with no mark means an inactive call. The rule behind the calls is not given here.

The nature of the assay: viability loss in CEM21 cells – cell-based, CellTiter-Glo luminescence, cherry-picked, cytotoxicity control for viral fusion inhibitor project, dose response (AID 652042). To be noted: CellTiter-Glo ATP luminescence, 24 h; series mostly up to 35 µM. Background: Cellular ATP, detected with luciferase, serves as a proxy for viable cell number.
`Cc1cc(C(=O)CN2C(=O)c3ccccc3S2(=O)=O)c(C)n1CC1CCCO1` (centres undefined): the activity change, negative = cytotoxicity result was “inactive”.

In the case of `O=C(NC1=NCCS1)C1COc2ccccc2O1` (centres undefined), the activity change, negative = cytotoxicity entry was “inactive”. Next, `COC(=O)c1ccc(NC(=O)c2ccc(CN3CCOCC3)cc2)cc1`: “inactive”.

Turning to `O=C(Nc1ccc(S(=O)(=O)N2CCCC2)cc1)c1ccc(CN2CCOCC2)cc1`, the activity change, negative = cytotoxicity entry was “inactive”.

For the compound `O=S(=O)(c1ccc(Cl)cc1)N1CCCN(c2nc3ccc(Cl)cc3s2)CC1`, the activity change, negative = cytotoxicity entry was “inactive”.

As for `O=C(CC1C(=O)NCCN1Cc1cccc(F)c1)NC1CCCCC1` (centres undefined), the activity change, negative = cytotoxicity result is “inactive”. Next, `CC(C)(C)c1ccc(OCCC(=O)Nc2cccc(S(=O)(=O)N3CCOCC3)c2)cc1`: “inactive”; `COc1ccc(NC(=O)Nc2ccc3c(c2)N(C)C(=O)CS3)cc1Cl`: “inactive”.

For the compound `CCOc1ccccc1N(C(=O)CNC(=O)c1ccco1)C(C(=O)NC1CCCC1)c1cccnc1` (centres undefined), the activity change, negative = cytotoxicity result is “inactive”. In the case of `CCOc1ccc(S(=O)(=O)NCc2ccncc2)cc1` it was “inactive”. With `O=C(C[C@@H]1C[C@H]2c3cc(NC(=O)C4CCOCC4)ccc3O[C@H]2[C@H](CO)O1)NCc1ccccc1F`, the activity change, negative = cytotoxicity result was “inactive”. Next, `CC(C)NC(=O)Nc1ccc2c(c1)C(=O)N([C@@H](C)CO)C[C@@H](C)[C@@H](CN(C)C(=O)CCC(F)(F)F)OCCCC[C@@H](C)O2`: “inactive”.

Regarding `CO[C@H]1CN(C)C(=O)c2cc(NC(C)=O)ccc2OC[C@@H](C)N(Cc2nccs2)C[C@H]1C`, the activity change, negative = cytotoxicity entry was “inactive”. Take `CC(NC(=O)CN(C)CC(=O)Nc1ccc(Cl)c(C(F)(F)F)c1)c1ccccc1` (centres undefined): the activity change, negative = cytotoxicity entry was “inactive”.

Take `COc1ccccc1NC(=O)N[C@@H]1C=C[C@H](CC(=O)NCc2ccc(Cl)c(Cl)c2)O[C@@H]1CO`: the activity change, negative = cytotoxicity entry was “inactive”. In the case of `Cc1cccc(N2C(=O)N3[C@H](c4ccc(Br)cc4)[C@@H]4C(=O)N(C(C)(C)C)C(=O)[C@@H]4[C@]3(C)C2=O)c1` it was “inactive”; in that of `COc1cc2c(c(OC)c1OC)[C@@]1(c3ccccc3)CCCC[C@H]1[C@@H]2NC(=O)C(F)(F)F`, “inactive”; in that of `Cc1ccccc1OCCCCn1cnc2ccccc21`, “inactive”. Next, `CC[C@]1(C(=O)OC)[C@H]2C(=O)N(Cc3ccccc3)C(=O)[C@H]2[C@H]2CN=C(SCc3ccccc3)N21`: “inactive”.

For the compound `Cc1ccc(CSCCNC(=O)c2ccc(Cl)c(S(=O)(=O)N3CCOCC3)c2)cc1`, the activity change, negative = cytotoxicity result was “inactive”. In the case of `COc1ccc(OC)c(-c2cc(C(=O)Nc3c(C)nn(Cc4ccc(Cl)cc4)c3C)no2)c1`, the activity change, negative = cytotoxicity entry was “inactive”.

For the compound `COc1ccc([C@@H]2[C@@H]3C(=O)N(C(C)(C)C)C(=O)[C@@H]3[C@]3(CC(C)C)C(=O)N(c4ccc(C(F)(F)F)cc4)C(=O)N23)cc1`, the activity change, negative = cytotoxicity result was “inactive”. In the case of `CC1(C(=O)NCc2ccc3c(c2)OCO3)CCN1Cc1csc2ccccc12` (centres undefined) it was “inactive”; in that of `O=C(c1ccc(Cl)s1)N1CCN(c2nc3ccccc3s2)CC1`, “inactive”. In the case of `CC1CCc2c(sc3ncnc(N4CCOCC4)c23)C1` (centres undefined) it was “inactive”; in that of `CCN1C(=O)[C@H]2[C@@H](c3ccc(C)cc3)N3C(=O)N(c4ccc(C(F)(F)F)cc4)C(=O)[C@@]3(CC(C)C)[C@H]2C1=O`, “inactive”; in that of `CCOc1c(C)cnc2c1c(=O)n(Cc1ccc(Cl)cc1)c(=O)n2C`, “inactive”. On to `Cc1ccc2cc(C#N)c(NCCNC(=O)C3CC3)nc2c1C`, for which the activity change, negative = cytotoxicity result is “inactive”. Next, `COc1ccc(S(=O)(=O)Nc2ccc3c(c2)CC(=O)N([C@@H](C)CO)C[C@H](C)[C@H](CN(C)S(=O)(=O)c2cccs2)O3)cc1`: “inactive”; `COc1ccc(CCC(C)NCc2cc(OC)cc(OC)c2)cc1` (centres undefined): “inactive”; `CCCc1cc(C(=O)NCc2ccc(OC)cc2)no1`: “inactive”. In the case of `Cc1ccc(OCCN2CCN(c3ncnc4sc(C)c(C)c34)CC2)cc1` it was “inactive”; in that of `COc1cc(C(=O)N2CCN(c3ncnc4sc(C)c(C)c34)CC2)cc(OC)c1OC`, “inactive”. Next, `CN(C)C(=O)C[C@H]1C[C@@H]2c3cc(NC(=O)NC4CCCCC4)ccc3O[C@@H]2[C@H](CO)O1`: “inactive”. In the case of `CCN(C[C@H]1N[C@@](C)(C(=O)OC)[C@H]2C(=O)N(Cc3ccccc3)C(=O)[C@@H]12)C(=O)c1ccc(C(C)(C)C)cc1`, the activity change, negative = cytotoxicity entry was “inactive”. Next, `O=C(Nc1ccc(Oc2ccccc2)cc1)c1csc([C@H]2C[C@H](O)[C@@H](CO)O2)n1`: “inactive”. In the case of `c1csc(CNc2ncnc3sccc23)c1` it was “inactive”; in that of `CCN(CC(=O)Nc1cc(Cl)ccc1C)C(=O)c1ccc(=O)n(Cc2ccccc2)n1`, “inactive”; in that of `O=C(NCC(=O)N1CCN(c2ncccn2)CC1)c1ccccc1OC(F)F`, “inactive”. In the case of `O=C(CCCn1c(=S)[nH]c2cc3c(cc2c1=O)OCO3)N1CCN(c2ccc(Cl)cc2)CC1` it was “inactive”; in that of `O=C(Nc1ccc(N2CCN(C(=O)c3ccccc3)CC2)c(Cl)c1)c1cccnc1`, “inactive”; in that of `S=c1[nH]cc(-c2ccccc2)n1-c1cccc(Cl)c1`, “inactive”. For `CCOc1ccc(NC2c3ccccc3C(=O)N2Cc2ccco2)cc1` (centres undefined), the activity change, negative = cytotoxicity result is “inactive”. Take `CC1CN(S(=O)(=O)c2cc(C(=O)NCCC3=CCCCC3)ccc2Cl)CC(C)O1` (centres undefined): the activity change, negative = cytotoxicity is -1.11% [at 8 µM].
